In PubChem BioAssay (Tox21) one finds Potency data, which are given here for 40 molecules.

Inconclusive results are not listed. Where a call stands in place of a potency, no number is given. Active and inactive are the calls of the source. Calls follow the shape of the dose curve; as a rule, active = well fitted cell-killing curve with a large enough effect in the repeat runs; inconclusive = weak or mixed curves, or effect the other way; inactive = flat fitted curve, though single readings scatter.
Potency is read from the fitted curve at half-maximal effect.

The test in a line: cAMP Responsive Elements (CRE) small molecule agonists, cell-based qHTS assay: qHTS cell viability counter screen (AID 2060914).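 Also: viability read after 3 h of compound exposure; nearly all actives have a fitted effect of over 50% in size.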 The note with it: CRE-bla HEK293T viability, CellTiter-Glo luminescence, 5 h; series mostly up to 92.4 µM. In a few lines:
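CRE-bla HEK 293T cells, plated 18 h at 37 °C, were exposed to compounds for 3 h at 37 °C/5% CO2. Viability was then measured in the same wells by CellTiter-Glo luminescence after 30 min at room temperature.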
Background: Quantitative high-throughput screening tests each substance at several concentrations.
`CN[C@H]1CC[C@@H](c2ccc(Cl)c(Cl)c2)c2ccccc21`: the Potency entry is “inactive”.
On to `NS(=O)(=O)c1cc(C(=O)O)cc(N2CCCC2)c1Oc1ccccc1`, for which the Potency entry is “inactive”.
For `CCc1cccc(O)c1`, the Potency entry is “inactive”.
As to `C=CCCC(=O)/C=C/C1C(C)=CCCC1(C)C` (stereo not given), the Potency result is “inactive”.
For `c1coc(Cn2cccc2)c1` the value was “inactive”; for `O=C(NN1CCCC1)NS(=O)(=O)c1ccc(Cl)cc1`, “inactive”; for `CS(=O)(=O)c1ccc([C@@H](O)[C@@H](CO)NC(=O)C(Cl)Cl)cc1`, “inactive”.
The entry for `CCC[Si](OC)(OC)OC` is “inactive”.
For `COc1ccc(OC)c(C(O)CNC(=O)CN)c1` (stereo not given) the value was “inactive”; for `CS(=O)(=O)OCCCCOS(C)(=O)=O`, “inactive”.
As for `CCCCCCCOC(=O)c1ccc(O)cc1`, the Potency entry is “inactive”.
`COc1ccccc1NC(=O)c1cc2ccccc2cc1O`: the Potency was 30.6 µM (active).
For the molecule `NC=O`, the Potency result was “inactive”.
For `C[C@@H](N)C(=O)O` the value was “inactive”; for `CCOC(=O)CN`, “inactive”.
For `CN1CCCC(CC2c3ccccc3Sc3ccccc32)C1` (stereo not given) the value was “inactive”.
The entry for `CC1(C)Oc2ccc(C#N)cc2[C@@H](N2CCCC2=O)[C@@H]1O` is “inactive”; for `CC1(C)C(O)C(C)(C)C1O` (stereo not given) it is “inactive”.
As for `CCCCCCCCc1ccc(S(=O)(=O)O)cc1`, the Potency result is “inactive”.
The entry for `O=C(N[C@@H](c1ccccc1)[C@@H]1CCCCN1)c1cccc(C(F)(F)F)c1Cl` is “inactive”.
For the molecule `COc1cc2c(Nc3ccc(Br)cc3F)ncnc2cc1OCC1CCN(C)CC1`, the Potency entry was “inactive”.
For `Cc1cc(-c2ccc(N=Nc3cc(S(=O)(=O)O)c4ccccc4c3N)c(C)c2)ccc1N=Nc1cc(S(=O)(=O)O)c2ccccc2c1N` the value was “inactive”.
For `COc1cc2c(c(OC)c1OC)-c1ccc(OC)c(=O)cc1[C@@H](NC(C)=O)CC2` the value was “inactive”.
The entry for `C=C(C)C(=O)OCC(CC)(COC(=O)C(=C)C)COC(=O)C(=C)C` is “inactive”; for `Cc1cc(C)nc(NS(=O)(=O)c2ccc(N)cc2)n1` it is “inactive”.
Turning to `O=C1CCCCCCCCCCCC(=O)OCCO1`, the Potency entry was “inactive”.
Consider `COc1cccc(OC)c1O`, for which the Potency result is “inactive”.
For `CC(C)=CCO` the value was “inactive”; for `C=CC(=O)NCOCCCC`, “inactive”; for `O=CN1CCOCC1`, “inactive”.
`C#C[C@]1(OC(C)=O)CC[C@H]2[C@@H]3CCC4=C[C@@H](OC(C)=O)CC[C@@H]4[C@H]3CC[C@@]21C`: the Potency entry is “inactive”.
For `FC(F)(F)c1ccccc1` the value was “inactive”.
`CNC(=O)c1ccccc1`: the Potency result was “inactive”.
Consider `O=S(=O)(O)c1cc(Cl)c(Cl)cc1Cl`, for which the Potency result was “inactive”.
The entry for `OCc1ccc(Cl)cc1Cl` is “inactive”.
With `CCCCCCCCCCC`, the Potency result is “inactive”.
As for `C[C@]12CC[C@H]3[C@@H](CCC4=CC(=O)CC[C@@]43C)[C@@H]1CC[C@@H]2C(=O)CO`, the Potency result was “inactive”.
The entry for `CC(C(O)c1ccccc1)N(C)CCOC(c1ccccc1)c1ccccc1` (stereo not given) is “inactive”.
As to `Cc1ccc(C(=O)C(=O)O)cc1C`, the Potency entry is “inactive”.
As to `CCCCCCCC(=O)Oc1c(Br)cc(C#N)cc1Br`, the Potency result was “inactive”.
